Screening data: PubChem BioAssay, National Center for Advancing Translational Sciences (NCATS)
Casp1 inh = caspase-1 (human) inhibition, allosteric or competitive | P29466 | Caspase-1 enzyme, Ac-WEHD-AFC fluorogenic rate | Potency, µM (highest dose often 57.5 µM), without a hit: at the top dose activity change, negative = inhibition, actives largely listed as inhibitors | hit rate 0.03% among 75,000 | AID 900;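 further: potency means the concentration at half of the fitted maximal effect; plate controls were vehicle for no effect and no substrate for full effect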
Tau filament bind = binders of human tau filaments; AID 596; recombinant tau filaments, thioflavin S fluorescence, 15 h; filaments grown with octadecylsulfate alongside compound; hit rate 2% among 71,000; Potency, µM (top dose mostly 57.1 µM), for the others: at the top dose activity change, negative = inhibition; P10636;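 further: potency means the concentration at half of the fitted maximal effect; on the % scale 0 is the no-effect control and ±100 the full control effect; actives lower thioflavin S fluorescence by blocking filaments or displacing dye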
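Quantitative HTS: thioflavine S signal from ODS-induced tau filaments, excited at 450 nm, emission 510 nm. Conditions: 1 uM tau, 30 uM ODS, 15 h at 37 C, pH 7.4.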
Caspase-7 inhib = caspase-7 (human) inhibition, allosteric or competitive; P55210; recombinant caspase-7, Ac-DEVD-AFC fluorescence rate; Potency, µM (series often up to 57.5 µM), for inactives: top-dose activity change, negative = inhibition, actives largely listed as inhibitors; hit rate 0.02% among 75,000; AID 889; active means well fitted inhibition curve with a large enough effect in the main read-out, with a control signal flat, not every such curve was filed as active; inconclusive means small, poorly fitted or top-dose-only effect, or a change in a side signal; further: potency means the concentration at half of the fitted maximal effect; % of control where 0% means no effect
Bst PK mod = alters activity of Bacillus stearothermophilus pyruvate kinase; purified pyruvate kinase, luminescence ATP production; ribose 5-phosphate activator present at AC10; Potency, µM; hit rate 1.2% among 51,000; in the data active means potency below about 11 µM; inconclusive means mostly about 12 µM to 25 µM;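 the screen sought inhibitors and activators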;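 further: potency means the concentration at half of the fitted maximal effect; scaled between full activation by ribose 5 phosphate and full inhibition by luteolin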
Luciferase inh = blocks Photinus pyralis firefly luciferase activity. Potency, µM (titrated, usually from 57.1 µM), without a hit: top-dose activity change, negative = inhibition, most hits filed as inhibitors. hit rate 2.2% among 72,000. P08659. purified firefly luciferase, luminescence, 8 min; further: potency means the concentration at half of the fitted maximal effect; on the % scale 0 is the no-effect control and ±100 the full control effect; nearly all actives have a fitted effect of over 40% in size
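Luminescence read-out after 8 min at room temperature; enzyme reaction used luciferin plus 10 uM ATP (linear range) in imidazole buffer pH 7.2 with KCl, MgCl2, Tween 20 and BSA. Each sample was run as a titration.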
tau ThS displ = tau filament binding by ThS displacement | hit rate 40% among 60 | shares compounds with Tau filament bind | recombinant tau filaments, Thioflavin S fluorescence displacement | Potency, µM; calls by dose curve
aSyn ThS bind = compounds binding human alpha-synuclein fibrils, displacing Thioflavin S | Potency, µM | AID 937 | shares compounds with Tau filament bind | hit rate 40% among 60 | recombinant alpha-synuclein fibrils, ThS fluorescence displacement; calls by dose curve
Abeta ThS displ = amyloid beta fibril binding by ThS displacement | shares compounds with Tau filament bind | Abeta1-42 fibrillization, thioflavin S fluorescence, overnight 37 C | Potency, µM | hit rate 50% among 60; calls by dose curve
Numbers without * were called inactive; i = inactive; ? = inconclusive; . = no result shown; [ ] = another dose, or the depositor's remark. The list is not random: actives were taken first. Their share in the collection is about 4%. Unless noted, the call rests on the fitted dose curve; in most records, active means well fitted curve in the direction sought with a large enough effect; inconclusive means small, poorly fitted or top-dose-only effect, or another doubt; inactive means no such curve, though single readings can be large; an effect the other way counts as inactive or inconclusive.

SMILES	Casp1 inh	Tau filament bind	Caspase-7 inhib	Bst PK mod	Luciferase inh	tau ThS displ	aSyn ThS bind	Abeta ThS displ
COc1ccc(CNc2ccnc(-c3cccc(C#N)c3)n2)c(OC)c1	-9%	16%	-6%	.	-2%[2.29 µM]	.	.	.
NC(=O)CSc1oc(-c2ccc(F)cc2)nc1S(=O)(=O)c1ccccc1	0%	-16%	-1%	>57	-8%	.	.	.
CCOC(=O)OCC1OC(C#Cc2ccccc2)C=CC1Oc1cccc(N(C)C)c1 (centres undefined)	0%[11.5 µM]	.	-3%[11.5 µM]	.	.	.	.	.
NCC1CCCCC1CC(=O)O (centres undefined)	3%	.	0%	.	.	.	.	.
O=C(COc1ccccc1O)Nc1ccccc1Cl	0%	-41%	-4%	.	-21%	i	i	i
CCC(C)COC(=O)c1ccc(C(=O)O)cc1 (centres undefined)	-1%	-45%	0%	>57	4%	i	i	i
Oc1ccccc1-c1cc(-c2ccc3c(c2)OCCO3)n[nH]1	-2%	-19%	-9%	1.9*	3.2µM*	.	.	.
COc1cc(NCC[C@@H]2CCCCN2)c2ncccc2c1	-4%[11.5 µM]	-19%[11.4 µM]	1%[11.5 µM]	.	-1%[11.4 µM]	.	.	.
O=C(COC(=O)c1cccnc1)Nc1cccc(Cl)c1	-2%	-11%	1%	>57	-3%	.	.	.
CC(C)c1cc(Nc2cccc(O)c2)cc(C(C)C)c1O	-6%	7.9µM*	-6%	.	-5%	4.9µM*	3.6µM*	3.5µM*
CCOc1ccc(N2C(=O)c3ccccc3C2O)cc1 (centres undefined)	-4%	22%	-1%	.	?	.	.	.
CC(=O)c1ccc2c(c1)Nc1ccccc1S2	-7%	2µM*	-7%	>57	-3%	7.7µM*	6µM*	9µM*
COc1cc(C(=O)Nc2nc3ccccc3[nH]2)cc(OC)c1OC	-1%	23%	-1%	.	-20%	.	.	.
N=c1c(C(=O)NCc2ccc3c(c2)OCO3)cc2c(=O)n3ccccc3nc2n1Cc1cccnc1	.	?	?	>57	2%	?	7.4µM*	10µM*
CC1(C)CC(NC(=O)c2ccccc2Cl)CC(C)(C)N1	-2%	-9%	2%	>57	4%	.	.	.
CCn1c(COc2ccccc2C)nnc1SCC(=O)O	-1%	-1%	2%	>57	2%	.	.	.
c1ncc(-c2ccoc2)c(NC2CC2)n1	-7%	66%	-18%	.	-1%[2.29 µM]	.	.	.
Cc1ccc(-n2c(-c3ccncc3)nnc2-c2ccco2)cc1	1%	-5%	-3%	>57	2%	.	.	.
O=C(Nc1ccc(N2CCOCC2)cc1)Nc1ccc2nc(-c3ccco3)c(-c3ccco3)nc2c1	?	0.79µM*	-23%	>57	-2%	1.2µM*	1.9µM*	1.2µM*
COc1ccc2cc(C(C)CO)ccc2c1 (centres undefined)	1%	.	-1%	.	.	.	.	.
O=C1C[C@@H](O)[C@@H](O)[C@H]2[C@@H]3C(=O)N(C4CCCCC4)C(=O)[C@@H]3CC[C@H]12	-2%[11.5 µM]	.	1%[11.5 µM]	.	1%[11.4 µM]	.	.	.
Cn1c(=Nc2ccc(N3CCOCC3)cc2)ccc2ccccc21	0%	2µM*	-1%	>57	-1%	?	i	i
CCOCCCn1c(=N)c(C(=O)NCc2ccc3c(c2)OCO3)cc2c(=O)n3cccc(C)c3nc21	?	0.63µM*	?	.	2%	9.5µM*	2.2µM*	3µM*
Oc1ccccc1C1Nc2cccc3cccc(c23)N1	-8%	3.2µM*	-11%	3.6*	-10%	3.3µM*	8µM*	3.8µM*
COc1cc(N[C@@H](C)CCCN)c2ncccc2c1	2.5µM*	5µM*	-22%[25.7 µM]	.	5%[25.5 µM]	i	i	i
SMILES	Casp1 inh	Tau filament bind	Caspase-7 inhib	Bst PK mod	Luciferase inh	tau ThS displ	aSyn ThS bind	Abeta ThS displ
N#CCCn1c(=O)c(-c2cccs2)nc2cnc(N3CCNCC3)nc21	.	i	?	.	1%[11.4 µM]	.	.	.
CCOc1ccc(C(=O)Nc2cccc(C)n2)cc1	1%	-6%	0%	9.8*	13µM*	.	.	.
COCCNC(=O)c1sc2nc(-c3ccccc3)cn2c1C	-1%	8%	2%	.	-14%	.	.	.
CCOc1ccc(CNc2ccc(N3CCCC3)cc2)cc1	-4%	5µM*	-4%	>57	-3%	i	?	4.3µM*
CN(C)c1ccc(N/C=C/C(=O)c2ccc(F)cc2)cc1	-6%	3.2µM*	-4%	?	0.63µM*	1.1µM*	6.2µM*	3.4µM*
COc1cc(NC(=O)C2CCCN2S(=O)(=O)c2ccc3c(c2)CCC(=O)N3)cc(OC)c1 (centres undefined)	0%	4%	1%	.	-1%	.	.	.
S[C@@H]1CCCN(Cc2ccccc2)C1	-3%[11.5 µM]	-9%[11.4 µM]	1%[11.5 µM]	.	0%[11.4 µM]	.	.	.
COc1cccc2c1C(=O)c1c(O)c3c(c(O)c1C2=O)C[C@@](O)(C(=O)CO)C[C@H]3O[C@H]1C[C@@H](N)[C@H](O)[C@@H](C)O1.[W]	0%[11.5 µM]	-26%[11.4 µM]	0%[11.5 µM]	.	-2%[11.4 µM]	4.2µM*	7.1µM*	2.8µM*
CCOc1ccc(C(C)=O)cc1N1C(=O)C2C3C=CC(C3)C2C1=O (centres undefined)	0%	-30%	0%	>57	2%	i	i	i
CC(C)(O)c1cc(=O)sc2nc3ccccc3n12	-1%	-10%	1%	i	25µM*	.	.	.
O=C(c1ccc(-c2cccc(C(F)(F)F)c2)o1)N1CCOCC1	-1%	8%	1%	>57	-3%	.	.	.
COc1ccc2c(c1)C(=NO)c1cc(OC)ccc1-2	-1%	4µM*	1%	i	-13%	?	?	4.1µM*
CCCCCCOC(=O)C(C#N)c1nc2ccccc2nc1N1CCN(C)CC1 (centres undefined)	?	1µM*	-26%	>57	2%	2.8µM*	1.8µM*	0.79µM*
Cn1cccc1C(=O)N1CCC[C@@]2(CCN(c3ccccc3)C2)C1	-3%	-1%	-4%	.	-1%[11.4 µM]	.	.	.
CCNc1ncc2nc(-c3ccc(F)cc3)c(=O)n(CCc3ccccc3)c2n1	.	?	?	.	0%[11.4 µM]	.	.	.
Cc1ccc2nc(NC(=O)C3CCCN(S(=O)(=O)c4cccc5nonc45)C3)sc2c1 (centres undefined)	-6%	?	-8%	>57	-2%	i	?	i
CC(=O)c1cccc(NC2c3ccccc3C(=O)N2Cc2ccc3c(c2)OCO3)c1 (centres undefined)	-2%	2%	-4%	.	1%	.	.	.
Nc1ccc(O)c(-c2nc3ccccc3s2)c1	?	3.2µM*	?	.	?	?	?	9.2µM*
C=CC[C@@H]1C=C[C@@H](O/N=C\[C@@H](NS(=O)(=O)c2ccc(C)cc2)[C@H](C)/C=C\CC(=O)OC)[C@@H](CO)O1	3%[11.5 µM]	.	-1%[11.5 µM]	.	0%[11.4 µM]	.	.	.
N=C1C=CC(=C(c2ccc(N)cc2)c2ccc(N)cc2)C=C1	-1%[11.5 µM]	1.3µM*	-1%[11.5 µM]	.	-15%[11.4 µM]	1.6µM*	2.3µM*	0.51µM*
CCCCCCCCCCC/C=C\C(C)(C)/C=C\CCCC(=O)O	2%	?	2%	.	2%	.	.	.
